Among the data in PubChem BioAssay (Tox21) are Potency values, retold here.

Test [1] is described as follows: Nuclear factor erythroid 2-related factor 2/antioxidant responsive element (Nrf2/ARE) small molecule agonists: qHTS cell viability counter screen in human keratinocytes (AID 1919968; active = well fitted curve in the direction sought with a large enough effect in the repeat runs; an effect the other way counts as inactive or inconclusive; note: nearly all actives have a fitted effect of over 55% in size; note: potency is the fitted concentration of half-maximal effect). The gist of the method:
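KeratinoSens cells (HaCaT keratinocytes stably carrying an ARE-luciferase reporter) were seeded at 1,500 cells/well and rested 5 h at 37 C/5% CO2. They were then exposed to compounds in DMSO for 23 h. Viability was read by CellTiter-Fluor fluorescence after 1 h.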
In general terms: In qHTS, concentration-response curves come from the screen itself.

Test [2] has as its target Gonadotropin-releasing hormone receptor (Homo sapiens) (UniProt P30968). Briefly: Human gonadotropin-releasing hormone receptor (GnRHR) small molecule agonists, calcium flux assay in GnRHR-HEK293 cells (AID 1920063). Note: nearly all actives have a fitted effect of over 35% in size. Note: potency is the fitted concentration of half-maximal effect. The gist of the method:
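HEK293 cells stably expressing human GnRHR were plated 18 h at 37 °C, loaded with calcium dye 1 h at 37 °C, then given compound in agonist mode; fluorescence (Ex/Em 480/540) read kinetically for 3 min at 1 s intervals.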

A short description of test [3]: G protein-coupled receptor (GPCR) small molecule agonists, calcium flux assay: HEK293 wild type cell line counter screen (AID 1920065). The gist of the method:
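Cells were plated and cultured 18 h at 37 C/5% CO2, then loaded with calcium dye for 1 h at 37 C. Compounds in DMSO were pin-transferred in agonist mode, and fluorescence (Ex/Em 480/540) was read kinetically for 3 min at 1 s intervals.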
For orientation: Calcium assays in cells follow changes in intracellular calcium, usually with a dye or a luminescent sensor.

Test [4] can be described thus: p53 small molecule agonists, cell-based qHTS assay with human liver microsomes: qHTS cell viability counter screen (AID 1963579). Note: nearly all actives have a fitted effect of over 45% in size. Note: potency is the fitted concentration of half-maximal effect. Summed up: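 Metabolic activation used human liver microsomes and NADPH, both 0.5 mg/mL final, over 16 hours at 37 C on p53RE-bla cells (4,000/well). Cytotoxicity measured by CellTiter-Glo luminescence, 30 min at room temperature.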
Test [5] is described as follows: p53 small molecule agonists, cell-based qHTS assay with rat liver microsomes: qHTS cell viability counter screen (AID 1963580). Note: nearly all actives have a fitted effect of over 45% in size. Note: potency is the fitted concentration of half-maximal effect. The gist of the method: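 HCT-116 p53RE-bla, 4,000 cells/well, 5 h pre-incubation; cpd + rat liver microsomes 0.5 mg/mL + NADPH 0.5 mg/mL (final); 16 h, 37 C; CellTiter-Glo, 30 min RT; luminescence.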
Test [6] can be described thus: p53 small molecule agonists, cell-based qHTS assay: qHTS cell viability counter screen (AID 1963581). Note: nearly all actives have a fitted effect of over 45% in size. Summed up:
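p53RE-bla HCT-116 cells were exposed to compounds for 16 h at 37 C; after the beta-lactamase FRET read in the same wells, CellTiter-Glo was added and luminescence (intracellular ATP) read after 30 min at room temperature.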

Test [7] is described as follows: p53 small molecule agonists, cell-based qHTS assay (AID 1963582; active = well fitted activation curve with a large enough effect in the signal ratio in the repeat runs, not every such curve was filed as active; the % refers to the signal ratio). Summed up: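 p53RE-bla beta-lactamase reporter cells rested 5 h at 37 C/5% CO2, then received compounds in DMSO by pin transfer and were incubated 16 h at 37 C. LiveBLAzer B/G FRET substrate was loaded for 2 h at room temperature before fluorescence reading.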
In test [8] the target is 5-hydroxytryptamine receptor 2A (Homo sapiens) (UniProt P28223). Briefly: 5-hydroxytryptamine receptor 2A (HTR2A) small molecule antagonists, cell-based qHTS assay (AID 1963586). Note: nearly all actives have a fitted effect of over 45% in size. Summed up: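 Antagonist-mode intracellular calcium assay: DOI (4 nM) added after 5 min compound pre-incubation at room temperature to dye-loaded HTR2A-CHO cells. Fluorescence followed for 3 min, sampled every second.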
Chain of 5-hydroxytryptamine receptor 2A (Homo sapiens) (P28223 whole entry, looked up): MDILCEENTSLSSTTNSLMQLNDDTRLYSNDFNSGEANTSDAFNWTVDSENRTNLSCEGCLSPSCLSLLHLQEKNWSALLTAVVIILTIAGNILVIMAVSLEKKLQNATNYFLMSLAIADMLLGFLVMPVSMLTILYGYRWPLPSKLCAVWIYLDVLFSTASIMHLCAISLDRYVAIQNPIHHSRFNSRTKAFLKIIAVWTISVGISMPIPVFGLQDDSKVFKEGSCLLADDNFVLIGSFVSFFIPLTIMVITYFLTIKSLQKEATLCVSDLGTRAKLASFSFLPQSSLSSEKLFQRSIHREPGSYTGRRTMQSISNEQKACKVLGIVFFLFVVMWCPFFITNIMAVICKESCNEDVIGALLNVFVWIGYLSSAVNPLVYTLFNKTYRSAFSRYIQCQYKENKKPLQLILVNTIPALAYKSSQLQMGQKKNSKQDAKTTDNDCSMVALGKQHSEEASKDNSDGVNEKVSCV

Test [9] shares this target. Briefly: 5-hydroxytryptamine receptor 2A (HTR2A) small molecule agonists, cell-based qHTS assay (AID 1963587). Note: nearly all actives have a fitted effect of over 30% in size. Note: potency is the fitted concentration of half-maximal effect. Summed up: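 Kinetic calcium-flux fluorescence (2 min, 1 sec intervals) after compound addition in agonist mode. HTR2A-CHO cells were cultured 18 h, then dye-loaded 1 h at 37 C.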
In test [10] the target is Muscarinic acetylcholine receptor M1 (Homo sapiens) (UniProt P11229). Briefly: Cholinergic receptor muscarinic 1 (CHRM1) small molecule antagonists, cell-based qHTS assay (AID 1963588). Note: nearly all actives have a fitted effect of over 40% in size. Note: potency is the fitted concentration of half-maximal effect. The gist of the method: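 CHRM1-CHO calcium-flux assay, antagonist mode. Cells were seeded 18 h, dye-loaded 1 h at 37 C and given compound for 5 min at RT, then acetylcholine was added at 50nM. FDSS fluorescence was read 3 min; 15 concentrations, three runs.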
Chain of Muscarinic acetylcholine receptor M1 (Homo sapiens) (P11229 whole entry, looked up): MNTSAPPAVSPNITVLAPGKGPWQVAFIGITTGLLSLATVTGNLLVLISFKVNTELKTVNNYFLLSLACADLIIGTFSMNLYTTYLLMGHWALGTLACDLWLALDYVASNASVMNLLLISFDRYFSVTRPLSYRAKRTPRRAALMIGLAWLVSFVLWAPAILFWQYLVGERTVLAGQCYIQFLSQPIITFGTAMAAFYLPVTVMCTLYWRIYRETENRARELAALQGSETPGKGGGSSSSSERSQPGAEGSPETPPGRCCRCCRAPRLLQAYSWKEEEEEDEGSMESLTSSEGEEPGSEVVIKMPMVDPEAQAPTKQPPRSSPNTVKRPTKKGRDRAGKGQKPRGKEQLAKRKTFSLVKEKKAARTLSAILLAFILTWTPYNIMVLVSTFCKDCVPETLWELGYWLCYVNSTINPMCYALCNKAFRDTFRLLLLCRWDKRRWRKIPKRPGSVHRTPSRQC

A short description of test [11]: cAMP Responsive Elements (CRE) small molecule agonists, cell-based qHTS assay (AID 1963590). The gist of the method: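 CRE-bla HEK 293T cells in DMEM with 10% dialyzed FBS, NEAA, pyruvate and 25 mM HEPES were plated 18 h at 37 C/5% CO2, then exposed to compounds in DMSO for 3 h before LiveBLAzer B/G FRET substrate addition.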
The nature of test [12]: cAMP Responsive Elements (CRE) small molecule antagonists, cell-based qHTS assay (AID 1963591; active = well fitted inhibition curve with a large enough effect in the signal ratio in the repeat runs, not every such curve was filed as active; the % refers to the signal ratio). The gist of the method:
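CRE-bla HEK293T cells were plated 18 h at 37 °C/5% CO2, pinned with compound in DMSO, then stimulated with NKH477 at 0.25 uM final for 3 h. LiveBLAzer B/G FRET substrate was added and plates incubated 2 h at room temperature.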

In test [13] the target is Beta-2 adrenergic receptor (Homo sapiens) (UniProt P07550). Briefly: Adrenergic beta2 receptor (ADRB2) small molecule antagonists, cell-based qHTS assay (AID 1963592). Note: series mostly up to about 92 µM; nearly all actives have a fitted effect of over 50% in size. The gist of the method:
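Cells (CHO, stable ADRB2 overexpression) incubated 18-20hr at 37C; compounds added from DMSO; agonist mix (1nM isoproterenol, 100uM IBMX, 25uM Ro-20-1724) added; 0.5hr RT; d2-cAMP and anti-cAMP-cryptate added; 1hr RT; 665/615 nm read.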

Test [14] addresses KiSS-1 receptor (Homo sapiens) (UniProt Q969F8). Briefly: Human kisspeptin (KISS1R) small molecule agonists, calcium flux assay in KISS1R-HEK293 cells (AID 1920064; active = well fitted curve in the direction sought with a large enough effect in the repeat runs; an effect the other way counts as inactive or inconclusive; note: potency is the fitted concentration of half-maximal effect). The gist of the method:
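HEK293 cells stably expressing human KISS1R were plated 18 h at 37 °C, loaded with calcium dye for 1 h at 37 °C, then given compound by pin tool. Fluorescence (Ex/Em 480/540) was read kinetically for 3 min.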

In test [15] the target is Muscarinic acetylcholine receptor M1 (Homo sapiens) (UniProt P11229). Briefly: Cholinergic receptor muscarinic 1 (CHRM1) small molecule agonists, cell-based qHTS assay (AID 1963589). Note: nearly all actives have a fitted effect of over 35% in size. Summed up:
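CHO cells stably expressing human CHRM1, seeded 18 h at 37 C/5% CO2, dye-loaded 1 h at 37 C, then given compound in agonist mode; intracellular calcium fluorescence read kinetically at 1 s intervals. Fifteen concentrations, three independent runs.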

In test [16] the target is D(2) dopamine receptor (Homo sapiens) (UniProt P14416). Briefly: Dopamine D2 receptor (DRD2) small molecule agonists, cell-based qHTS assay (AID 1963594). Note: nearly all actives have a fitted effect of over 35% in size. The gist of the method:
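cAMP accumulation in DRD2-HEK293 cells measured by HTRF after 1 h detection; compounds added 10 min before NKH477 (200nM […]) forskolin-analogue stimulation, 30 min at room temperature, with Ro20-1724 present at 0.1 mM final.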

Test [17] in a line: p53 small molecule agonists, cell-based qHTS assay with human liver microsomes (AID 1963577).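 Note: p53 response element beta-lactamase reporter cells with liver microsomes plus NADPH.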 Summed up:
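With metabolic activation: human liver microsomes (0.5 mg/mL final) plus NADPH (0.5 mg/mL final) added alongside compounds to p53RE-bla cells; 16 h 37 C exposure; beta-lactamase read by LiveBLAzer fluorescence.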

Test [18] can be described thus: p53 small molecule agonists, cell-based qHTS assay with rat liver microsomes (AID 1963578). Summed up: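 Metabolic activation by rat liver microsomes and NADPH, each 0.5 mg/mL final, added right after compounds to p53RE-bla reporter cells (4,000/well, plated 5 h earlier). 16 h at 37 C, then LiveBLAzer substrate for 2 h at room temperature in the dark; fluorescence read-out.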

Test [19] has as its target D(2) dopamine receptor (Homo sapiens) (UniProt P14416). Briefly: Dopamine D2 receptor (DRD2) small molecule antagonists, cell-based qHTS assay (AID 1963595; active = well fitted inhibition curve with a large enough effect in the signal ratio in the repeat runs, with a control signal flat; the % refers to the signal ratio; note: potency is the fitted concentration of half-maximal effect). Summed up:
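Stable D2 receptor HEK293 line, 24 h after seeding. Compound preincubated 10 min, then quinpirole (12 nM) with forskolin analogue NKH477 (200 nM), 30 min, room temperature. Detection by time-resolved FRET of cAMP.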

Each structure is given as a SMILES string. Unmarked numbers belong to inactive results. Results filed as inconclusive are left out. The source made the active and inactive calls. Unless noted, calls come from the whole dose curve.

Chain of KiSS-1 receptor (Homo sapiens) (Q969F8 whole entry, looked up): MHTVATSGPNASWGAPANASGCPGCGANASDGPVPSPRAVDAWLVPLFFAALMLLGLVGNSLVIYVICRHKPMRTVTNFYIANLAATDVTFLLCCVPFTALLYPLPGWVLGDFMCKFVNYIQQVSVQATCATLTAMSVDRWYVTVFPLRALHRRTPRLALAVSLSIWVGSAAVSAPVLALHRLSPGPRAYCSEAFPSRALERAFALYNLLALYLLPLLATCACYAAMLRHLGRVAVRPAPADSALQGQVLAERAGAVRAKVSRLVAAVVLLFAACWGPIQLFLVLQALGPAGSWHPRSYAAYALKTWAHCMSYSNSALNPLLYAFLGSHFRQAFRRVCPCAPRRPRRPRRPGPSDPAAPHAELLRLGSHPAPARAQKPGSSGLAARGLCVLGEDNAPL
Chain of Beta-2 adrenergic receptor (Homo sapiens) (P07550 whole entry, looked up): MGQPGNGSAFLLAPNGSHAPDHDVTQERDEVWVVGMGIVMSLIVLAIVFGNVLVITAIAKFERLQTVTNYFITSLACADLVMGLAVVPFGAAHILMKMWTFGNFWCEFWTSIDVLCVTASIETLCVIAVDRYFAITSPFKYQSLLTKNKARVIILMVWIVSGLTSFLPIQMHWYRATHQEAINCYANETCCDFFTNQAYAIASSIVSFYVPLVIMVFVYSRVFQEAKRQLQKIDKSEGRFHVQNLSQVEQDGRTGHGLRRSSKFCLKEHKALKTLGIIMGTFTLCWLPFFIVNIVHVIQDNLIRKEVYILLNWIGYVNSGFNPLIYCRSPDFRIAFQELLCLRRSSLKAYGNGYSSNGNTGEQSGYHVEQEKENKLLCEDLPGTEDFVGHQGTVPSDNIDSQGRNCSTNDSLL
Chain of D(2) dopamine receptor (Homo sapiens) (P14416 whole entry, looked up): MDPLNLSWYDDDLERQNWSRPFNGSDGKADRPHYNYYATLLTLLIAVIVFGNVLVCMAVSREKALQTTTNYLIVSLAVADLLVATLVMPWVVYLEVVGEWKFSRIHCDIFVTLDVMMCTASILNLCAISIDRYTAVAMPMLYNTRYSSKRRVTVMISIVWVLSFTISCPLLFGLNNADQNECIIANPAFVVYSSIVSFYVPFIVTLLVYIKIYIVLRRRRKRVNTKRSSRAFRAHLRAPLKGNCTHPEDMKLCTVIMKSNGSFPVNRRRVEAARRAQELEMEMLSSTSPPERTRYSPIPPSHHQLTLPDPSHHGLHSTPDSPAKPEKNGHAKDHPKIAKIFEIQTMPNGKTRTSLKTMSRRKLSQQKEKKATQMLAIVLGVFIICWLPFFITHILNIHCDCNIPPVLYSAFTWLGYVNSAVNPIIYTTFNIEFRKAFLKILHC
Chain of Gonadotropin-releasing hormone receptor (Homo sapiens) (P30968 whole entry, looked up): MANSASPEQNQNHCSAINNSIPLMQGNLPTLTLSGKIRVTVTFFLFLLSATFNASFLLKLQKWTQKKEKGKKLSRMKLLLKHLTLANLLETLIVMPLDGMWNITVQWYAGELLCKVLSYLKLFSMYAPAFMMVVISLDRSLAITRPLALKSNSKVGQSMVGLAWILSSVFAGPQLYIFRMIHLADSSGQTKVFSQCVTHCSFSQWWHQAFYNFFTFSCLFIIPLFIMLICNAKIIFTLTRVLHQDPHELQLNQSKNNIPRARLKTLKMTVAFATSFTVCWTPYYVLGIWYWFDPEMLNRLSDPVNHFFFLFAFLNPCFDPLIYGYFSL

Turning to `CCOP(=S)(OCC)SCCl`, the Potency result in test [1], in test [2], in test [3], in test [4], in test [5] and in test [6] was “inactive” each time. For the same compound, the Potency entry in test [7], in test [8], in test [9], in [10], in [11] and in test [12] was “inactive” each time. In addition, in test [13], the Potency result is “inactive”.

Take `CC(=O)[O-].CC(=O)[O-].O.O.[Cd+2]`: the Potency is 42.7 µM (active) in [1] and 27.2 µM (active) in test [9]. In addition, the Potency entry in test [14], in [3], in test [4], in [5], in test [8] and in [10] was “inactive” throughout. The Potency entry in test [15], in [13] and in test [16] was “inactive” each time.

Take `O=C1OC(CCN2CCCCC2)OC1(c1ccccc1)c1ccccc1` (configuration not stated): the Potency entry in test [1], in test [14], in test [3], in test [17], in [18] and in [4] was “inactive” each time. Further, the Potency result in test [5], in [6], in test [7], in [9], in test [15] and in [11] was “inactive” each time. Also, the Potency result in test [12], in test [16] and in test [19] was “inactive” each time. The Potency in test [10] was 2.31 µM (active).

Regarding `Oc1c(Cl)cccc1Cl`, the Potency result in test [1], in [2], in [14], in test [4], in test [5] and in test [6] was “inactive” throughout. Also, the Potency result in test [8], in test [10], in test [15], in test [11], in test [12] and in [13] was “inactive” in each case. Besides, the Potency entry in [19] was “inactive”.

As for `CCOP(=O)(NC(C)C)Oc1ccc(SC)c(C)c1` (configuration not stated), the Potency entry in test [1], in [14], in test [3], in [5], in test [7] and in test [8] was “inactive” in each case. For the same compound, the Potency result in [10], in test [15] and in [19] was “inactive” in each case.

Regarding `Cc1cc2c3c(c1)C(c1ccccc1)=N[C@@H](NC(=O)c1ccncc1)C(=O)N3CC2`, the Potency entry in test [1], in test [2], in [3], in test [18], in test [4] and in [5] was “inactive” in each case. Also, the Potency result in test [7], in test [8], in test [9], in test [10], in test [15] and in [13] was “inactive” in each case. The Potency entry in [19] was “inactive”.

`CCCCCCCCc1ccc(O)cc1`: the Potency is 43.5 µM (active) in test [1], 36.6 µM (active) in test [4] and 48.8 µM (active) in test [5]. Moreover, the Potency result in [14], in test [3], in test [17] and in test [13] was “inactive” each time.

With `NP(N)(=O)NC(=O)c1ccc(F)cc1`, the Potency result in [1], in test [2], in test [3], in [17], in [4] and in test [5] was “inactive” in each case. Besides, the Potency entry in [6], in test [7], in test [9], in [10], in test [15] and in test [11] was “inactive” each time. Further, the Potency result in test [12], in test [13] and in test [19] was “inactive” each time.

For `ClC1=C(Cl)[C@]2(Cl)[C@@H]3[C@@H]4C[C@@H]([C@H]5O[C@@H]45)[C@@H]3[C@@]1(Cl)C2(Cl)Cl`, the Potency in test [1] is 48.6 µM (active); in test [2] it was 7.76 µM (active); in test [14], 23.7 µM (active); in [19], 68.6 µM (active). In addition, in test [6], the Potency entry was “inactive”.

Take `CCOP(=S)(OCC)Oc1ccc(S(C)=O)cc1` (configuration not stated): the Potency entry in [1], in test [2], in test [14], in [4], in test [5] and in test [6] was “inactive” throughout. Besides, the Potency result in [8], in test [9], in test [10], in [15], in [11] and in test [12] was “inactive” in each case. Besides, the Potency entry in test [13], in [16] and in test [19] was “inactive” throughout.
